The whole screen tested about 53,000 sequences, of which about 3,700 (7%) were called active.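 The calls were made as follows: active = gene knockdowns whose robust z-score for IL-1 alpha signal is at least 2 or at most -2, so actives lie on both sides; inactive = the rest.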 Only a selection was taken, and actives are over-represented in it overall.

This assay in a line: Components of the Cytosolic LPS Sensing Pathway: Gene Identification via Genome-wide siRNA Screen.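 Also: robust z of the log signal after scaling to non-targeting control siRNA wells of the plate.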 As to conditions: RAW264.7 macrophages, IL-1a HTRF, actives lie on both sides, screened at 100 nM (by protocol), cells primed 5 h with Pam3CSK4 first. In short, it runs like this: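 Read-out: IL-1a HTRF on supernatant, divided by plate negative-control median ×100, log-transformed and converted to robust z-score. Cells were RAW264.7 given 100 nM siRNA, Pam3CSK4-primed 5 hours, then LipidA-transfected 24 hour.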
(In TR-FRET formats the signal depends on donor and acceptor labels being close together.)
For the sequence CCCUAUCCUGUUCAUCUCUTT against Gpr50, the z-score was 2.83 (active).
With “GGCUAUGGAAAAAGAUAUGTT against Il21r”, the z-score was -1.02 (inactive).
Consider GCGUGAGAUACCAUAUUAUTT against Bank1, for which the z-score was -1.47 (inactive).
For GGAAGAGAGAGACAAGGAUTT against Dap the value was 1.38 (inactive); for GGACUCAUGUUCAACACAGTT against Dimt1, -0.87 (inactive); for GGCAAAGUUGUCCUAAGGUTT against Rab27b, 2.54 (active).
For GGAUCAUGGGCGAAUGAUGTT against Rae1, the z-score was -1.41 (inactive).
With GGAUUCUCCUUUACCUUUGTT against B930095G15Rik, the z-score was 0.0151 (inactive).
With GGCAUUGUGAAAUCCUAUUTT against Lhx5, the z-score was -1.31 (inactive).
Take GGAGGAAUACAAAUUCAAGTT against Vamp5: the z-score was 1.37 (inactive).
The figure for GUCUAUCUUCAGCACAAACTT against Klrc3 is 2.12 (active); for GCUGUUGGUCUGAUAGCUUTT against Hadhb it is 0.378 (inactive); for GGGCGACAUCUUUAGCAAATT against Sh3bp4 it is -0.0472 (inactive).
For the sequence GCAAUUACCAGUAUGCUACTT against Tbx19, the z-score was 0.914 (inactive).
The figure for GGACGGGAUUGAGCCUAUGTT against Eif4e is 1.65 (inactive); for GGCUUCAAAGCAUGACCAGTT against Ccr1 it is -0.528 (inactive).
For GGACAAGUUGUUGGACUACTT against Hltf the value was -1.02 (inactive); for CCUACCCGAUUAUUCUUACTT against C2cd2l, 0.125 (inactive).
For GGAAUAAUAGAGGAAUGAGTT against Bclaf1 the value was -1.61 (inactive); for GCAAAAUAGCCCAGUAUAATT against Pax6, -5.02 (active).
Regarding CCACAUGUCACAUCUUUUCTT against Mrpl47, the z-score is 0.16 (inactive).
For GGCUUUCAAGCUAACUGAUTT against Sf3b2, the z-score was -2.39 (active).
Regarding GGAAGGUUUGUUGUUUUGUTT against Apon, the z-score was -1.58 (inactive).
Consider GGACCACUACAUCAUAUACTT against Lcn4, for which the z-score is -1.17 (inactive).
Regarding CCGAUUUAACUGAAUUUGCTT against Acaa2, the z-score is 0.342 (inactive).
Regarding GGCUAUUAGGUUUGAAAUCTT against Grsf1, the z-score was 0.351 (inactive).
As to GGUGUGUUUUAUGUGUCCCTT against Ctif, the z-score was 2.62 (active).
With GGUAGAGAACCAUUUGCUGTT against Dtnbp1, the z-score is -0.376 (inactive).
With GGGAGAGAACGUGUUCUUCTT against P2rx6, the z-score is -0.477 (inactive).
As to GGUGAAGACUUCCAGAAGGTT against Reg3a, the z-score was -0.186 (inactive).
Turning to GAUGUUCUUUGUCCACAUGTT against Olfr666, the z-score is -0.325 (inactive).
The figure for GGGAUCAAAGAUCAGUUAATT against Pih1d2 is -0.98 (inactive); for GCCAGUGCUGGUUUGAAAUTT against Clip4 it is 1.67 (inactive).
For CGUAGAUGUCCUAGAAUUGTT against Rundc1 the value was 1.37 (inactive); for CCAAGGGAAGAUUCAAAUUTT against Abcc8, 2.29 (active); for GCAACUGAGGCUUUCUUUGTT against Copg1, -1.53 (inactive).
For GGACCAGCUGAUCUCAGUATT against Olfr418, the z-score was -1.94 (inactive).
On to CCUCAUGUCUACAAAGUUATT against Gvin1, for which the z-score was -1.14 (inactive).
Turning to GCCAUGCCUUAAUCUUGGUTT against Cd300lf, the z-score was 0.0466 (inactive).
Turning to GGCAACAGACAAACAGCCGTT against Ugcg, the z-score is -1.54 (inactive).
As for CCAUUGUGAUCAAGAUAAATT against Cggbp1, the z-score is -0.35 (inactive).
With GCUCUGUCUUAAGAGACUATT against Smo, the z-score is 2.39 (active).
For the sequence GGCAGAGCCUGGAUUUAUCTT against 2610524H06Rik, the z-score is -0.582 (inactive).
For GGACUUUAUUGAAAAUCUGTT against Zfp365 the value was 0.593 (inactive); for GGCAUCCAUCAACAACAGGTT against Ahsa1, -0.925 (inactive); for GGCUAUGGAAACCACCACATT against Nrg3, -1.21 (inactive).
With GCCGUGAUGCCUAAAAUGCTT against Olfr543, the z-score is -0.306 (inactive).
Take GGCCGAAGAAUUCAUCUUUTT against Pomgnt2: the z-score is -0.339 (inactive).
Consider CCCUGAGAUAGGCAAUGUGTT against Tceanc2, for which the z-score was -1.57 (inactive).
On to GGCACUGUUCUCAUCUGUGTT against Olfr736, for which the z-score was -2.41 (active).
GCCAUGACCAUCUUUCUCUTT against Olfr1413: the z-score is -3.03 (active).
The figure for GGAUGAGUCUUUCUAGUUATT against Nipa1 is -0.337 (inactive); for GGACUUCUAGAGAAGAAGCTT against Gpn2 it is 0.0803 (inactive); for CCCGGAAUAAGACAAUUUCTT against Olfr788 it is 0.282 (inactive).
As to CCUGGAGAUUCAGUACGAATT against Krt25, the z-score was 1.55 (inactive).
With GGGCAAAGGAAAUGGAAUCTT against Eif5, the z-score is 2.33 (active).
Consider GGACAAUGCUAAUGAGACCTT against Gcsam, for which the z-score is -0.176 (inactive).
On to GGGCUGAUAAUGUUAGCUCTT against Olfr161, for which the z-score was 0.48 (inactive).
As to GCACCUCUGACAAGGUUCUTT against Plin1, the z-score is 2.65 (active).
For GGGACAAGGCCUCGAUAUUTT against Ggps1 the value was 0.958 (inactive).
Turning to GCGACAGAGGAAGCUUGUUTT against Mak16, the z-score is 0.634 (inactive).
As to GCAAUGCAUGAAGACUCGUTT against Ecsit, the z-score was 0.835 (inactive).
As to GCUUCUGCUUGUUCGCUAGTT against Usp17ld, the z-score is 2.7 (active).
With GCUAACAAGCUAGCAUUUATT against Ltv1, the z-score is -1.17 (inactive).
In the case of GGUAUGAGAUUACCUUCACTT against 1700037H04Rik, the z-score is -1.16 (inactive).
Take GGGACAAUUGGAAAGGCGATT against Wdr55: the z-score was 0.507 (inactive).
As to GGUACAGCUUAUGGAUUAATT against Pdgfra, the z-score is -0.193 (inactive).
In the case of GUACCUGAAUUGCUACCGATT against Ly6g5c, the z-score is 0.8 (inactive).
CCUGAACCACUUGUUAAAUTT against Rnf10: the z-score was 0.124 (inactive).
For CCGAAGCUUUAUCUUCUAUTT against Pkd2, the z-score is -0.719 (inactive).
Take GGUCUCUGUUGCUUUGACUTT against Tgoln1: the z-score was 4.13 (active).
For the sequence GGCAGAACUACUUUUAUAGTT against Cldn17, the z-score is 0.436 (inactive).
Take GGAGGCAUACAUGACAAAATT against Cop1: the z-score was 0.953 (inactive).
Turning to CCAUGAUUAAGGGUCUCUATT against Ldha, the z-score is 0.111 (inactive).
Take CCAAAGAUGCUCCUCACCUTT against Olfr197: the z-score is -0.158 (inactive).
Take GGGUGGAGAACCAAGUUUUTT against Tmed6: the z-score was 3.21 (active).
As to “GCCAGUUUAAGUCUCUCCATT against Tmem168”, the z-score is -2.37 (active).
Regarding UUCCAUUCAUAUGUCUUGATT against Tas2r109, the z-score was 0.00348 (inactive).
CGAAGGGAAGCAAAAUACATT against Bend5: the z-score was 2.11 (active).
As to GCAAAUUUUAUCAACCGCATT against Mical3, the z-score was -0.0618 (inactive).
On to GGAGAAAUACAACUGAAAATT against Pcdhb7, for which the z-score is -0.0269 (inactive).
As for GGAAAUCUGAAGAAUCAAGTT against Zup1, the z-score was -0.621 (inactive).
For GGAAGAGCUGCUGAAUUCATT against Mthfd2 the value was 0.052 (inactive).
Take GGACCAUUCUGGCUACUCATT against Ankrd34b: the z-score is -2.17 (active).
With GGAGUGAAAUAUGGAGUUGTT against Dhrs7b, the z-score is 0.787 (inactive).
Take GCUCGAGAAGAGUUUGUUATT against 1700030J22Rik: the z-score was 0.933 (inactive).
For GGCCUACUUCCUACUCAAATT against Tbx10, the z-score is -1.85 (inactive).
As to GGCUGCUAAUUGGAUUUUUTT against Ccnj, the z-score was -0.936 (inactive).
As for GGACUAGCAAGCUCUUCAGTT against Fancd2, the z-score was -0.578 (inactive).
For the sequence GGAGCAACAGCCAAAUACCTT against Hmgb4, the z-score is 2.39 (active).
The figure for GGAACUGGCCAAUUACUACTT against Rdm1 is -1.29 (inactive); for GGAGCUUCCACAACUCAUATT against Esd it is -0.456 (inactive); for GGAGGAAGAAGACUCAGAATT against Prkag2 it is 3.46 (active).
On to “CCAUCAAUUGGAAAUCUUUTT against Tnn”, for which the z-score was -1.01 (inactive).
Regarding “CGGGAAGAAGUUCAUAAAUTT against Topbp1”, the z-score was 0.36 (inactive).
On to GCGACCAGGACCGCGUCAATT against Sox3, for which the z-score was -1.07 (inactive).
For the sequence CCUGGUCAAUCGAUUCAUATT against 5330416C01Rik, the z-score was -0.12 (inactive).
With GGGAUUUGUAUGAUGAUAATT against Sf3a3, the z-score was -1.79 (inactive).
Turning to CGGAGUGAAACUACUCAUUTT against Ckb, the z-score is -0.773 (inactive).
For the sequence GGAGAAGCGGCAAAUGGAATT against Fam32a, the z-score is 0.429 (inactive).
For GCACCGUGUGACCAUGAACTT against Akt1 the value was 3.96 (active); for GGUCACGGAGAAACUAAAGTT against Ppme1, 0.703 (inactive).
The figure for GCCAAAACAUUUCAGAGCCTT against Hemk1 is -0.000768 (inactive); for GGCCAGGAGAAGAAGAUACTT against Tet2 it is -0.261 (inactive).
The figure for GGAGAGUCCAGUUUCCAUUTT against Rnf113a1 is 1.44 (inactive); for GCGCAAACUUUAAUAACACTT against Zkscan1 it is 0.604 (inactive).
With GGAGAAUGAACAGACAGAGTT against Slc39a14, the z-score was -2.06 (active).
CCUUAUACCAUAGAGAACATT against Bfar: the z-score is 1.14 (inactive).
